An excerpt weighted towards active compounds, which were near 3.6% of everything screened.
Myeloid diff 2 – induction of myeloid progenitor differentiation, primary screen, cell-based, flow cytometry, MLPCN library | ER-HoxA9 myeloid progenitors, lysozyme-GFP differentiation | calls only at 10 µM | 1% of 360,000 active | AID 624256, 2012;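 active = normalized GFP-positive differentiation at or above the plate's own cutoff, the solvent-only control mean plus 3 SD; inconclusive = no clear call, values can overlap the other calls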;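 also: cells exposed to compound for four days before flow analysis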
FAS-TE inh – FAS thioesterase domain inhibitors, primary screen, biochemical, fluorescence intensity, uHTS | AID 602261, 2012 | recombinant FAS-TE, OMFH fluorogenic substrate, fluorescence endpoint | inhibition, % at 15 µM | Fatty acid synthase (Homo sapiens), P49327 | 0.67% of 360,000 active;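 active = compounds whose normalised, plate-corrected inhibition of enzyme fluorescence in the single-dose primary screen is 50% or more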;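 also: 0% = DMSO with enzyme and 100% = substrate without enzyme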
NadD inh – inhibitors of S. aureus NadD, primary screen, biochemical, colorimetric, uHTS; purified NadD enzyme, colorimetric absorbance read-out; inhibition, % at 20 µM; 0.78% of 360,000 active; in the data active = inhibition above about 26%
NRP1-CendR mod – modulators of CendR peptide binding to NRP-1, primary screen, biochemical, fluorescence polarization, uHTS. Neuropilin-1 (Homo sapiens), O14786. FAM-RPARPAR peptide binding to NRP-1. inhibition, % at 25 µM. 0.85% of 360,000 active. AID 602438, 2012;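 active = inhibition or corrected inhibition above about 18%, plus a signal ratio from 0.5 to 1.5, limit read from the data, passing the limit was not always enough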
CRFR2-BP antag – antagonists of CRF-BP/CRF-R2 complex, primary screen, cell-based, HEK293, calcium dye fluorescence, uHTS. CRF-induced calcium fluorescence. inhibition, % at 11.8 µM. 0.59% of 350,000 active;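 active = inhibition of the ligand-induced calcium signal above about 50% at the single tested concentration, limit read from the data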
NadD conf – inhibitors of S. aureus NadD, confirmation, biochemical, colorimetric, single concentration. shares compounds with NadD inh. purified S. aureus NadD, colorimetric enzyme assay. 13% of 2,000 active. inhibition, % at 20 µM; in the data active = inhibition mostly above about 42%, no sharp cut-off; inactive = mostly below about 42%
Starred values were filed as active, the others as inactive; i = inactive; ? = inconclusive; . = no result given; ! = not confirmed by another sample.

SMILES	Myeloid diff 2	FAS-TE inh	NadD inh	NRP1-CendR mod	CRFR2-BP antag	NadD conf
COC(=O)c1cc(=O)n(CCc2ccc(OC)c(OC)c2)c(=Nc2ccc(F)c(Cl)c2)s1	i	9	-4	8	-41	.
COc1ccc2c(c1)C(CC(C)=O)N(c1ccc(-c3cccnc3)cc1)C(c1ccsc1)=C2 (stereo not given)	i	14	23	11	.	.
Oc1ccc(C[C@H]2CN([C@@H](Cc3ccccc3)CN3CCCC3CN3C(=S)NC[C@@H]3Cc3ccccc3)C(=S)N2CC2CCCCC2)cc1 (stereo not given in full)	i	-102	43*	-4	.	4
CC(C)(C)S(=O)N1Cc2cc(C(=O)NCc3ccc4c(c3)OCO4)nc(-c3cccc(-c4cc5ccccc5o4)c3)c2[C@@H]1CCO (stereo not given in full)	i	-4	33*	-12	.	6
O=[N+]([O-])c1ccc(Nc2nc(N/N=C/c3cccc(F)c3)nc(N3CCCC3)n2)cc1	i	7	38*	2	15	-3
O=C1CC(=C2c3ccccc3-c3ccccc32)C(=O)N1CCCCN1CCN(c2ccccc2)CC1	i	16	48*	-6	-11	30
Cc1ccc(Cc2c(-c3ccco3)nc3ccc(Br)cn23)cc1	i	13	30*	-12	.	18
NC(=O)[C@@H]1CC2(CC(c3cccc(NC(=O)CC(c4ccccc4)c4ccccc4)c3)=NO2)CN1C(=O)c1ccc(Cl)cc1 (stereo not given in full)	i	33	32*	-2	1	23
COc1ccccc1OCCCC(=O)Nc1ccc([N+](=O)[O-])cc1Br	i	24	-9	6	0	.
CCOC(=O)c1ccc(-c2ccc(N3C(c4ccsc4)=Cc4ccc(F)cc4C3c3c[nH]c4ccc(C#N)cc34)cc2)cc1F (stereo not given)	i	-1	30*	-15	.	10
N#Cc1c(NC(=O)CSc2ncnc3sccc23)oc(-c2ccco2)c1-c1ccco1	i	20	58*	-78	-10	58*
N#CC/C(N)=N/Nc1nc2ccccc2nc1Cc1ccccc1	i	17	34*	-35	4	12
CCN(CC)c1ccc(NC(=O)Nc2ccc(C(C)=O)cc2)cc1	i	-4	5	-8	-12	.
COc1ccc(Cc2c(-c3ccco3)nc3ccc(Br)cn23)c(C)c1	i	-1	59*	-35	.	3
CCCCCCCCN1C(=O)[C@H](CC(=O)N2CCN(C(=O)c3ccco3)CC2)C[C@@]2(C(=O)OCC)CCCC=C12	i	9	2	5	.	.
O=C1NC(=O)c2c(Br)c(Br)c(Br)c(Br)c21	i	-9	30*	3	-8	7
Cc1cccc(S(=O)(=O)c2c(N)n(/N=C/c3ccco3)c3nc4ccccc4nc23)c1	i	39	41*	-106	-7	11
Cc1cc(Br)cc2c(C(=O)Nc3c(C)n(C)n(-c4ccccc4)c3=O)cc(-c3cccs3)nc12	?	24	30*	-18	7	10
CCOc1ccc2nc(SC3CC(=O)N(c4ccc(OC)cc4OC)C3=O)sc2c1 (stereo not given)	i	11	-4	1	-5	.
CCOC(=O)c1ccc(-n2c(C)nc3ccc(Br)cc3c2=O)cc1	i	24	-4	2	3	.
Nc1nc2ccc([N+](=O)[O-])cc2[nH]1	i	-4	0	0	-9	.
N#CCC(=O)N1CC2(CC(c3cccc(NC(=O)COc4ccc(Cl)cc4)c3)=NO2)C[C@@H]1C(N)=O (stereo not given in full)	i	-4	8	6	3	.
O=S(=O)(c1ccc(NC(=S)N/N=C/c2c3ccccc3cc3ccccc23)cc1)N1CCOCC1	i	21	34*	-33	-10	28
O=C(c1ccc(Cl)c(S(=O)(=O)Nc2ccccc2C(=O)N2CCc3ccccc3C2)c1)N1CCc2ccccc2C1	i	38	47*	-2	54*	33
COc1ccc(NS(=O)(=O)c2ccc3c(c2)N(C(C)=O)CCS3)cc1	i	0	-7	-7	-8	.
SMILES	Myeloid diff 2	FAS-TE inh	NadD inh	NRP1-CendR mod	CRFR2-BP antag	NadD conf
CC(C)(C)OC(=O)CC[C@@H](C(=O)NCCCCCCCCCCC(=O)N1CCN(C(=O)OC(C)(C)C)CC1)n1cc(CCCCCNC(=O)OC(C)(C)C)nn1	?	9	32*	9	-1	-4
CN(c1cccc2cccnc12)S(=O)(=O)c1ccccc1	i	-3	-2	11	0	.
COc1cc(/C=N/NC(=O)Cn2nc([N+](=O)[O-])cc2C)cc(Br)c1OCc1ccccc1	i	30	35*	0	-11	10
O=[N+]([O-])c1ccc(Nc2nc(NC3CCCCC3)nc(N3CCCC3)n2)cc1	i	44	39*	39*	-22	11
C[c-]1[c-](C)[c-](C)[c-](C)[c-]1C.[Fe].c1cc2nccc(N3CCCC3)[c-]2c1 (stereo not given)	i	-2	75*	10	-10	32*!
O=C(NC(Cc1ccccc1)C(=O)O)c1ccccc1 (stereo not given)	i	-3	5	17	8	.
C[C@H](CO)N1C[C@H](C)[C@@H](CN(C)Cc2ccccc2)Oc2c(NC(=O)Cc3ccccc3)cccc2C1=O	i	0	0	4	8	.
CNC(=O)NC(=O)C(C)OC(=O)c1c2c(nc3ccccc13)/C(=C/c1cccs1)CC2 (stereo not given)	?	3	33*	-28	-31	20
Cc1ccc(CN2C(=O)CSCC2(C)C(=O)NCc2ccccc2)cc1 (stereo not given)	i	.	.	3	.	.
CCOC(=O)C1=C(C)Nc2nnnn2C1c1cccnc1 (stereo not given)	i	-6	0	5	-9	.

Screens: PubChem, several laboratories
